High-throughput results as filed in PubChem BioAssay.
G9a block: blocks human histone lysine methyltransferase G9a; Q96KQ7; G9a H3K9 monomethylation, AlphaScreen, 2 h; Potency, µM (top dose mostly 102 µM), inactives show at the highest dose activity, negative = inhibition, usual class: inhibitors; 350,000 compounds, 8.8% hits; AID 504332; note: % is set by controls: 0 for no effect and ±100 for the full control effect; nearly all actives have a fitted effect of over 75% in size
Target sequence (Q96KQ7 913-1193 limits assumed): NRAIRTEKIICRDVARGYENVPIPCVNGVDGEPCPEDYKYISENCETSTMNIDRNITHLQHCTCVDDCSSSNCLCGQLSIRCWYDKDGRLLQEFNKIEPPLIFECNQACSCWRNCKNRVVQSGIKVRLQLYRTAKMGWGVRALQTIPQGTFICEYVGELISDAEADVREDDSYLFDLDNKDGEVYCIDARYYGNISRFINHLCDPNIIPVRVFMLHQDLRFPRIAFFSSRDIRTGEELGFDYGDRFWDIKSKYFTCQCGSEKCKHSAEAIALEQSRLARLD
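Using a bead-based AlphaScreen, monomethylated H3K9 product from 2 h room-temperature reactions (G9a 20 nM, peptide 500 nM, SAM 20 uM) was detected with 0.5 ug/mL rabbit anti-H3K9me1 antibody.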
HP1b binding inh: inhibitors of HP1-beta chromodomain binding to methylated histone tails; P83916; AlphaScreen HP1-beta / biotin-H3K9me3 peptide binding; 390,000 compounds, 0.56% hits; Potency, µM (doses to about 114 µM), without a hit: top-dose activity change, negative = inhibition, actives largely listed as inhibitors; note: nearly all actives have a fitted effect of over 70% in size
Target sequence (P83916 whole entry, looked up): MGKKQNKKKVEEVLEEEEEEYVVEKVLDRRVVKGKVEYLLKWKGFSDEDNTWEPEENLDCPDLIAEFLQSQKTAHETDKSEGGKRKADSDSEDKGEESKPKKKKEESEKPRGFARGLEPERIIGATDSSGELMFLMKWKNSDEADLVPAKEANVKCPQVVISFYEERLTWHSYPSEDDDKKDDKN
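HP1-beta protein (50 nM final) preincubated 30 min at room temperature with biotinylated H3(1-18)K9me3 peptide (50 nM) in PBS pH 7.4, 0.01% Tween-20, then compound added for 30 min. AlphaScreen streptavidin donor/nickel chelate acceptor beads (10 ug/mL final), 30 min dark, luminescence read.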
Sfp inh: Sfp phosphopantetheinyl transferase inhibition; Q9F4F7; Biochemical Sfp PPTase activity, qHTS; Potency, µM, for the others: largest response in the series, negative = inhibition, hits mostly inhibitors; 310,000 compounds, 3.5% hits;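 note: the enzyme is Sfp with the accession as filed and its product quenches rhodamine fluorescence; 0% = enzyme reaction without inhibitor and -100% = no enzyme wells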
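After 15 min at room temperature with compound, 15 nM Sfp received 5 uM rhodamine-CoA plus 12.5 uM BHQ-2-ybbR (50 mM Hepes pH 7.6, 10 mM MgCl2). Rate came from the fluorescence difference over 30 min, ex 525/em 598 nm.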
BAZ2B inh: inhibitors of human BAZ2B bromodomain. Potency, µM (highest dose often 114 µM), inactives show at the highest dose activity change, negative = inhibition, most hits filed as inhibitors. AlphaScreen BAZ2B-H3K14Ac peptide displacement. 360,000 compounds, 4.4% hits. Q9UIF8; note: % is set by controls: 0 for no effect and ±100 for the full control effect; nearly all actives have a fitted effect of over 60% in size
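Complex of BAZ2B and biotin-H3K14Ac (50 nM apiece) forms over 30 min at RT, then faces library compounds up to 110 uM for another 30 min; AlphaScreen beads added, 20 min dark incubation, luminescence read.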
JMJD2A Tudor inh: inhibitors of human JMJD2A Tudor domain; O75164; AlphaScreen JMJD2A-Tudor / H3K4me3 peptide binding; Potency, µM (series often up to 114 µM), inactives show top-dose activity change, negative = inhibition, actives largely listed as inhibitors; 390,000 compounds, 4.4% hits; AID 504339; note: % is set by controls: 0 for no effect and ±100 for the full control effect; nearly all actives have a fitted effect of over 50% in size
* hit, by the source's call; ? = inconclusive; . = no result shown; ! = a repeat was not active; [ ] = dose if it differs, or a comment. Compounds with a hit are over-represented: about 12% of the library has one in this group of screens. Calls come from the whole dose curve; as a rule, active = well fitted curve in the direction sought with a large enough effect; inconclusive = small, poorly fitted or top-dose-only effect, or another doubt; inactive = no such curve, though single readings can be large; an effect the other way counts as inactive or inconclusive. Potency is the fitted concentration of half-maximal effect.

SMILES	G9a block	HP1b binding inh	Sfp inh	BAZ2B inh	JMJD2A Tudor inh
Cc1nn(Cc2ccc(C(=O)Nc3ccccc3F)cc2)c(C)c1Cl	45µM*	49%	?	6%	4%
CCc1ccc[n+](-c2[nH]c(=O)sc2/C=N/NC([S-])=Nc2ccccc2)c1	22µM*	-38%	-21%	?	?
S=c1[nH]nc([C@@H]2C[C@H]2c2ccccc2)n1-c1ccccc1Cl	5µM*	44%	24%	-23%	?
O=c1oc2cc(O[C@@H]3OC[C@@H](O)[C@H](O)[C@H]3O)ccc2c2ccccc12	-8%	64%	9%	-15%	-14%
O=C1C2CCCN2C(c2ccccc2)N1c1ccc(F)cc1 (stereo unspecified)	-21%	67%	-5%	-3%	-2%
Cc1nn(C(=O)c2cccc(Cl)c2)c(C)c1S(=O)(=O)N1CCOCC1	-17%[59 µM]	45%[57 µM]	.	7%	-2%
CCN1C(=O)[C@@H]2[C@@H](c3ccc(SC4CCCCC4)cc3)N3CCC[C@@]3(C(=O)OC)[C@@H]2C1=O	6%[2.33 µM]	14%	.	?	?
Cc1ccccc1N1CCN(C(=S)c2ccc(-c3ccc([N+](=O)[O-])cc3)o2)CC1	.	?	20µM*	7.9µM*	?
Cc1ccc(N(Cc2ccccc2)C(=O)c2ccc(F)c(S(=O)(=O)N3CCOCC3)c2)cc1	45µM*	-1%	.	-4%	-17%
C#Cc1cccc(Nc2ncnc3cc(OC)c(OC)cc23)c1	8%[59 µM]	.	19%	.	.
COc1ccc(S(=O)(=O)NC(C)C(=O)Nc2ccccc2F)cc1 (stereo unspecified)	40µM*	19%	-17%	-2%	-4%
O=C(CC1N=C2c3ccccc3N=C(SCC(=O)Nc3ccccc3F)N2C1=O)NCc1ccc2c(c1)OCO2 (stereo unspecified)	13µM*	14%	.	?	-25%
O=C(NCCCc1ccccc1)c1cnc2n(c1=O)CCS2	-10%[12.7 µM]	32%	-8%	16%	-8%
COCCN(C(=S)Nc1c(C)cc(C)cc1C)C(C)c1cccnc1 (stereo unspecified)	7.1µM*	?	11µM*	7%	-1%[57.1 µM]
C[C@@H](C(=O)Nc1ccc(OC(F)F)c(Cl)c1)N1C(=O)C2CC=CCC2C1=O (stereo partly specified)	.	6%	.	.	-23%
COc1ccccc1C(=O)N/C(=C\c1ccccc1)C(=O)NC(C)C(=O)O (stereo unspecified)	-4%	35%	18%	-3%	-9%
CCOC(=O)c1c(C)n(-c2ccc(C)cc2)c2ccc(OCC(O)CNCCCO)cc12 (stereo unspecified)	8.9µM*	-21%	?	?	?
COc1cc(C2C(C(=O)c3ccco3)=C(O)C(=O)N2Cc2ccccc2)ccc1O (stereo unspecified)	71µM*	-5%	1%	-29%	56µM*
CCc1ccccc1NC(=O)C1CCN(C2=NS(=O)(=O)C(c3ccc(C)c(C)c3)=C2C)CC1	6%[59 µM]	1%	.	?	-11%
Nc1ccc(Br)c2cccnc12	32µM*	17%	-25%	-33%	-29%
Cc1nc(-c2ccccn2)nc(SCC(=O)N2CCOCC2)c1Cl	20µM*	2%	16µM*	5%	-15%
CC(C)(C)c1ccc(-c2nnc(SCC(=O)O)n2N)cc1	45µM*	42%	16%	1%	-11%
COc1cccc(C(=O)NN2C(=O)C3C4C=CC(O4)C3C2=O)c1 (stereo unspecified)	?	58%	?	-2%	-8%
O=C(Nc1nc2ccc(Oc3ccccc3)cc2s1)c1cc([N+](=O)[O-])ccc1N1CCOCC1	16µM*	-1%	-24%	?	-32%
COc1cc(C(=O)OCC(=O)Nc2c(F)cccc2F)cc(OC)c1C	45µM*	17%	7%	?	5%[11.4 µM]
SMILES	G9a block	HP1b binding inh	Sfp inh	BAZ2B inh	JMJD2A Tudor inh
Cc1cccc(OCCOCCn2c(-c3ccc(Cl)cc3)nc3ccccc3c2=O)c1C	86%[59 µM]	108%	.	57%	59%
CCOC(=O)N1CCN(C(=S)NC(=O)c2cccc(OC)c2)CC1	.	20%	.	.	-5%
CSCCC(NC(=O)c1ccccc1Cl)C(=O)N1CCCCC1 (stereo unspecified)	-17%[12.7 µM]	18%	.	12%	-6%
CCc1ccc(CNCCNC(=O)c2ccco2)cc1	.	15%[57 µM]	.	.	-24%
CC1CCc2nn(CC(=O)Nc3ccccc3Cl)cc2C1 (stereo unspecified)	6%[59 µM]	28%	.	-2%	4%
Cc1cc(C)nc(NCC(O)COc2ccccc2C)n1 (stereo unspecified)	45µM*	26%	8%	0%	-4%
O=C1/C(=C/c2ccncc2)SC(=S)N1C1CCS(=O)(=O)C1 (stereo unspecified)	?	11%	50µM*	4%	-5%
Cc1ccc(C2CC(=O)C(C=NCCN3CCN(C(=S)Nc4ccc(F)cc4)CC3)=C(O)C2)cc1 (stereo unspecified)	2%	-10%	-20%	-19%	?
O=C(Cc1ccccc1)Nc1ccc(NC(=S)NC(=O)c2ccccc2)cc1	4%	14%	-3%	-7%	-3%
CCOc1ccc(S(=O)(=O)N(CC(=O)N/N=C/c2ccc(-c3ccc([N+](=O)[O-])cc3)o2)c2ccccc2)cc1	1.6µM*	-21%	-20%	22µM*	28µM*
O=C(CCCN1C(=O)/C(=C/c2ccc(F)cc2)SC1=S)NCCCn1ccnc1	?	?	-3%	22µM*	?
COc1ccc(OC)c(/C=N/c2oc(-c3ccco3)c(-c3ccco3)c2C#N)c1	32µM*	?	25µM*	19%	50µM*
Cc1cccc(C2c3[nH]c4ccccc4c3CCN2C(=O)c2ocnc2C)n1 (stereo unspecified)	32µM*	6%	-12%	79µM*	-32%
COc1ccc(N2CCN(C(=O)c3oc4ccccc4c3NC(=O)c3ccccc3OC)CC2)cc1	5.6µM*	14%	.	-18%[57.1 µM]	?
Nc1ccc(-c2ccc3ccccc3n2)cc1	19µM*	.	-25%	.	.
CCS(=O)(=O)N1CC(=O)N(c2ccc(C)c(C)c2)C(C)(C(=O)NC2CCCCC2)C1 (stereo unspecified)	-4%[59 µM]	33%	.	3%	-3%
CCN1C(=O)[C@H]2[C@H]3[C@H](O)[C@H](O)C/C(=N/O[C@@H]4O[C@@H](COC(C)=O)[C@@H](OC(C)=O)[C@@H](OC(C)=O)[C@H]4OC(C)=O)[C@@H]3CC[C@@H]2C1=O	.	.	1%	.	.
Cn1cnnc1SC/C(O)=C(\C#N)c1nc2ccccc2[nH]1	?	12%	-26%	50µM*	25µM*
COc1cccc2ccc(/C=C/c3ccc4c(c3)OCO4)nc12	.	13%	.	.	-12%
Oc1ccc(C(=S)N2CCN(Cc3ccccc3)CC2)cc1	2.2µM*	?	16µM*	-25%	?
CN(CCc1ccccn1)Cc1ccc(Cl)cc1Cl	-20%[0.0925 µM]	?	?	50µM*	20µM*
CCC(=O)Nc1ccc(NCc2ccc(-c3ccccc3)cc2)cc1	25µM*	4%	-5%	-27%	?
CC1(C)NC(=O)N(CC(=O)OCc2cc(=O)n3cc(Br)ccc3n2)C1=O	0%	21%	15%	.	-3%
COc1ccc(CC(=O)Nc2sccc2C#N)cc1S(=O)(=O)N1CCOCC1	40µM*	25%	.	-22%	-4%
CCN1C[C@@H]2[C@@H]3C(=O)N(C)C(=O)[C@@H]3[C@](CC)(C1=O)N2C(=O)c1ccc(Cl)cc1	.	43%	.	.	-7%
